Reference: PubChem BioAssay (NCATS)
Records with an inconclusive call do not appear. A number with no mark means an inactive call. The source made the active and inactive calls. The call rests on the fitted dose curve.

biological target: Atrial natriuretic peptide receptor 1 (Homo sapiens) (UniProt P16066); experiment: Natriuretic polypeptide receptor (hNpr1) antagonism - Pilot screen (AID 1347049); conditions: hNpr1 cells, antagonist mode cGMP read-out; series mostly up to 57.5 µM; activity change, negative = inhibition: at the top concentration
Sequence (P16066 whole entry, looked up, the tested form may be a part): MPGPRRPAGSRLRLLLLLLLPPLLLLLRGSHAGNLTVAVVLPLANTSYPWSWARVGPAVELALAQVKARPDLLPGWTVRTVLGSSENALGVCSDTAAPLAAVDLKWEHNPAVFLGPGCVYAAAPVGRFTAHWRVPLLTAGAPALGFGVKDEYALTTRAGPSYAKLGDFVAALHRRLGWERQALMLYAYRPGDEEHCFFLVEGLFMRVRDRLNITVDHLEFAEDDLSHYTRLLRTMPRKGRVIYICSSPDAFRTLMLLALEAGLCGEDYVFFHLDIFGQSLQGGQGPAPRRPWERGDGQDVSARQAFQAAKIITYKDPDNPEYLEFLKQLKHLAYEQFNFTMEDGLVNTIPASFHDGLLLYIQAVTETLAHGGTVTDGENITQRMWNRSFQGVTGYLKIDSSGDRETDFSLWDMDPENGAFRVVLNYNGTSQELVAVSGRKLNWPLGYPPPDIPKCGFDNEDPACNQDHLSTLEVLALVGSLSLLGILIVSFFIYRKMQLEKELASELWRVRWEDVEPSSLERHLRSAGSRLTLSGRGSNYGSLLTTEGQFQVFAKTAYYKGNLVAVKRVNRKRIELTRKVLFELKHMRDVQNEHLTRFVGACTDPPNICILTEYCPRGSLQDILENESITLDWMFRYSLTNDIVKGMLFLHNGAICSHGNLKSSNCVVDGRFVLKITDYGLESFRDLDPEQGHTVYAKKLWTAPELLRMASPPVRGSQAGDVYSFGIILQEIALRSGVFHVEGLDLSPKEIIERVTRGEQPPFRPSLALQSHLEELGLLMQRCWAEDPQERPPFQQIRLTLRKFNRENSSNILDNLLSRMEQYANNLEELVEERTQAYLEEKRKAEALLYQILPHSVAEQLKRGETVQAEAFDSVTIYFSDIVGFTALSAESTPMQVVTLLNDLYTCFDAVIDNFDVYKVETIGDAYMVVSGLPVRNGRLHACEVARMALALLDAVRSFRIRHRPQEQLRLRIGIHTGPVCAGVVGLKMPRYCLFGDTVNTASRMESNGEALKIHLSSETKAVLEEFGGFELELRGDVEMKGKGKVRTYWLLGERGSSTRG
Description: In order to identify small molecular compounds that inhibit the hNpr1 receptor we developed a high-throughput assay to measure inhibition of the guanylate cyclase activity of the receptor. cGMP production was measured using a circular permutated Firefly luciferase (FLuc) enzyme functionally linked to the cGMP binding domain of human phosphodiesterase 5 (GloSensor technology pGS-40F, (Fan, F. et al. 2008). The cGMP-sensor was expressed in human embryonic kidney 293 (HEK-293) cells and FLuc activity was measured after stimulation with hNrp agonist peptide. hNrp agonists activates the receptor's associated guanylyl cyclase (GC) domain producing cGMP which then binds to the GloSensor resulting in FLuc activation, the enzymatic activity of which can be measured as bioluminescence with addition of luciferin substrate.
F. Fan, B. F. Binkowski, B. L. Butler, P. F. Stecha, M. K. Lewis, K. V. Wood, Novel genetically encoded biosensors using firefly luciferase. ACS Chem Biol 3, 346-351 (2008).
This assay was initially piloted by testing with a small diversity library of compounds with known pharmacological activity.
PROTOCOL TABLES (as described by Inglese J, Shamu CE and Guy RK. 2007)
SEQUENCE No. (e.g., 1, 2, 3, etc.); […] (e.g., Cells, Incubation, Reagent, etc.); VALUE and DESCRIPTION.
1. Cells. Seed 1500 HEK293 cGMP-sensor cells expressing hNpr1 per well in 4uL into Greiner 1536-well white/solid bottom high base, tissue culture-treated plates.
2. Incubation. Incubate plated cells at 37C in 5% CO2, 95% RH overnight.
3. Reagent. Add 1uL per well GloSensor reagent from Promega (2% final concentration) or CO2 independent media vehicle control to respective columns of Greiner 1536-well plates.
4. Incubation. Incubate plated cells at room temperature for 2 h, protect from light.
5. Compounds. Library compounds and A-71915 control added at 23 nL per well, transferred by Pin Tool.
6. Incubation. Incubate plated cells for 30 min. at room temperature, protect from light.
7. Detector. GloSensor baseline pre-read luminescence measured using CCD-based camera (Viewlux).
8. Compound. Add 1uL of hNppA peptide to 0.1 nM final concentration to stimulate hNpr1 or CO2 independent media as vehicle control.
9. Incubation. Incubate treated cells at room temperature for 20 min., protect from light.
10. Detector. GloSensor post-hNppA luminescence measured using CCD-based camera (Viewlux).
NOTES (numbers refer to Sequence numbers above)
1. HEK293 cells expressing hNpr1 and GIP/pGS-40F grown to 85-95% confluence (48-72 h) in T175 culture flasks (CO2 independent media supplemented with 10% FBS, 1% Pen/Strep antibiotics and 1 ug/mL puromycin). Trypsinize and harvest cells from T175 culture flasks and filter through 40 um cell strainer. Cells counted with Invitrogen Countess (30,000,000 - 50,000,000 cells/flask). Cells diluted to a final concentration of 375 cells/uL in CO2 independent media and a Millipore multidrop used to dispense 1500 cells per well (4uL/well) into 9 x 1536-well Greiner White/Solid bottom, high base tissue-culture treated (TC) plates and one Aurora 1536-well Black/Clear bottom, low base, TC plate (for visual inspection of cell health throughout the duration of the assay).
2. Cells incubated overnight at ambient temperature, 24 h. at 37C in 95% RH incubator protected from light, covered with metal lid with gas-exchange holes.
3. Prepare GloSensor Reagent (Promega): Reconstitute GloSensor luciferase substrate by adding 8.2mL Hepes buffer to 250mg substrate, mix well, protect from light and stored at -80C. Prepare a fresh 12% GloSensor solution in CO2 independent supplemented plating media (see above). Mix well and store at ambient temperature, protected from light. 1uL 12% GloSensor Luciferase Reagent added (2% final concentration) to respective columns of 9 x 1536-well Greiner plate with BioRaptr, 1uL CO2 independent plating media added to respective columns as vehicle control with BioRaptr.
4. […]
On the % scale 0 is the no-effect control and ±100 the full control effect; potency means the concentration at half of the fitted maximal effect.

In order of rising “activity change, negative = inhibition” value:
1. CCCCOC(=O)NS(=O)(=O)c1sc(CC(C)C)cc1-c1ccc(Cn2c(CC)nc3c(C)cc(C)nc32)cc1  -11.7%
2. N#Cc1cc([N+](=O)[O-])c2sc(C(N)=O)[n+]([O-])c2c1  -8.63%
3. COc1ccc(-c2ccc(N)[n+](CCCC(=O)O)n2)cc1  -6.92%
4. OC[C@H]1O[C@@H](n2cnc3cncnc32)[C@H](O)[C@@H]1O  -6.14%
5. c1ccc2nc(C3=NCCN3)ccc2c1  -5.01%
6. CCCn1c(=O)c2c(ncn2C)n(CCC)c1=O  -3.75%
7. O=C1NC(=O)c2cc(Nc3ccccc3)c(Nc3ccccc3)cc21  -3.53%
8. N#CC(C#N)=C(N)/C(C#N)=C/c1ccc(O)cc1  -3.5%
9. COC(=O)C1=C(C)NC(C)=C([N+](=O)[O-])C1c1ccccc1C(F)(F)F (stereo not given)  -2.67%
10. CC(=O)NCCc1c[nH]c2ccc(O)cc12  -1.64%
11. Cc1cccc(C(=O)NCN2CCN(c3ccccc3C#N)CC2)c1  -0.315%
12. N[C@@H](Cc1ccc(F)cc1)C(=O)O  -0.294%
13. CC(C)NC[C@H](O)COc1cccc2ccccc12  -0.0447%
14. Nc1ccc(-c2nc3ccc(-c4nc5ccc(N)cc5[nH]4)cc3[nH]2)cc1  0.381%
15. CN1C2CCC1CC(OC(c1ccccc1)c1ccccc1)C2 (stereo not given)  1.91%
16. CCCCCCC(=O)OC1CC(C)(C)NC(C)(C)C1  2.68%
17. Cc1cc2c(cc1Cl)N(C(=O)Nc1ccnc3ccccc13)CC2  2.75%
18. NCCCCN=C(N)N  3.16%
19. O=C(O)c1cccnc1C(=O)O  4.69%
20. O=c1cc(-c2ccccc2)[nH]c2nc(Cl)ccc12  5.1%
21. [N-]=[N+]=Nc1ccc(C(=O)CSC[C@H](NC(=O)CC[C@H](N)C(=O)O)C(=O)NCC(=O)O)cc1  5.41%
22. NC(=Nc1ccccc1)NC(=O)c1nc(Cl)c(N)nc1N  6.14%
23. N[C@H](C(=O)O)[C@H](O)C(=O)O  6.69%
24. NC1(C(=O)O)CC1  6.74%
25. Nc1ncnc2c1ncn2C1CCCC1  7.81%
26. CC(C)[C@@H]1CC[C@@H](C)C[C@@H]1P(=O)(c1ccccc1)c1ccccc1  9.04%
27. C=C1C[C@@]23CC[C@H]4[C@@](C)(CCC[C@@]4(C)C(=O)OC4OC(CO)C(O)C(O)C4O)[C@@H]2CC[C@]1(OC1OC(CO)C(O)C(O)C1OC1OC(CO)C(O)C(O)C1O)C3 (stereo not given in full)  9.37%
28. COC1(C2=NCCN2)COc2ccccc2O1 (stereo not given)  9.48%
29. O=C(O)c1cc(=O)cc(C(=O)O)[nH]1  9.49%
30. O=C(O)/C=C/c1cnc[nH]1  9.91%
31. COc1ccc(-c2cc3ncc(C)n3c(Nc3ncccc3C(N)=O)n2)cc1OC  11.7%
32. N=C(N)SCCN  12.5%
33. NCCCCN  13%
34. NC1(C(=O)O)CCCCC1  14.1%
35. CSC(N)=NCCC[C@H](N)C(=O)O  14.3%
36. [Li+]  14.6%
37. CC(=O)C(C)=O  14.9%
38. CCCCCC(O)CCCC(=O)O (stereo not given)  18.9%
39. N[C@H]1CONC1=O  21.6%

With CC[n+]1c(/C=C/C=C2/N(C)c3ccccc3C2(C)C)sc2ccccc21 the Potency was 213 nM (active).
